# Where “and” joins values, the source holds several entries; their conditions need not be identical. Identical values can stand only once. Some compounds were tested as several samples or in several runs, with calls that do not always agree. Calls of active or inactive are those of the source. The calls were made as follows: active = hit-call score of the fitted dose curve at least 0.9, where 1 is the maximum; inactive = score below 0.9.
# Read-out: ABC Transporter (ABCC2), ABCC2 (gene 1244)
# Assay: LTEA_HepaRG_ABCC2: Life Technologies and Expression Analysis (LTEA) Assay for ABC Transporter (ABCC2) using HepaRG (AID 2283464)
# Settings: mRNA level, 48 h; actives raise or lower the signal
# Protocol: LTEA_HepaRG is a cell based, multiplexed-readout assay that uses HepaRG, a human liver cell line, with measurements taken at 48 hours after chemical dosing on a 96-well plate.LTEA_HepaRG_ABCC2 is one of 102 assay component(s) measured in the LTEA HepaRG cell culture assay. It is a marker of Steatosis/NR mediated transport.Data from the assay component LTEA_HepaRG_ABCC2 was analyzed into 1 endpoint. This assay endpoint, LTEA_HepaRG_ABCC2, was analyzed with bidirectional fitting relative to DMSO as the negative control and baseline of activity. Using a type of inducible reporter, measures of mRNA induction for gain or loss-of-signal activity can be used to understand regulation of transcription factor activity. To generalize the intended target to other relatable targets, this assay endpoint is annotated to the transporter intended target family, where the subfamily is ABC transporter.
# A total of 1060 chemcials from the ToxCast library were tested in eight-point concentration-response experiments. Cell culture and cytotoxicity assays were conducted at Thermo Fisher Scientific's Custom Services facility (Madison, WI). A single lot of human HepaRG cells (Thermo Fisher Scientific, Frederick, MD) was used for the cell culture experiments. 96-well format collagen type I coated plates of human HepaRG cells were prepared using established methods. Briefly, cryopreserved HepaRG cells were thawed, plated at a density of approximately 100,000 cells/well in HepaRG Thaw, Plate, and General Purpose media (HPRG770, Thermo Fisher Scientific), and incubated for 48 hours. 0.5% DMSO was selected as vehicle control to balance the requisite need of DMSO in HepaRG cultures to maintain differentiation (for example, baseline metabolism, proportions of hepatocytes vs. cholangiocytes), while enabling further hepatic receptor pathway activation (for example, PXR and CAR) in response to chemical exposure. 48 hours after plating, the culture medium was replaced with HepaRG Serum-Free Incudtion Media. Cells were exposed to each test chemical in duplicate and maintained in CO2 incubators for another 48 hours. Chemical plates were thawed to room temperature and 200x concentrations of treatment groups were prepared. 8-point conentration-reponse curves were made with the highest exposure at 100 uM, followed by half-log dilutions, all in 0.5% DMSO. Each test plate contained variouse controls, induction positive controls (1mM phenobarbital), cytotoxicity positive controls ([…] aflatoxin B1), vehicle controls (0.5% DMSO), and total lysis controls (0.5% DMSO). Cell morphology images were taken using an Essen IncuCyte FLR automated microscope, with six 96-well plates imaged in about 24 minutes. Images were captured and exported and JPEG files. Spent culture media was transfered to black-well plates for the LDH assay, and remaining media was sorted at -80 C for later use. Cells were treated with RLT buffer and frozen until shipped for gene expression analysis. Total RNA was isolated from the cell suspension in 75 uL of Buffer RLT (Qiagen, Germantown, MD 20874) by Quintiles/Expression Analysis (Durham, NC) using a custom isolation procedure. Total RNA from each plate well was transferred to a preamplification plate. Fluidigm's 96.96 Dynamic ArrayTM (Fluidigm, Amsterdam, the Netherlands) technology was used for gene expression analyses by quantitative reverse transcription polymerase chain reaction (qRT-PCR, performed by Quintiles/Expression Analysis, Durham, NC)89. Standard TaqManTM Assays (Applied Biosystems/ThermoFisher Scientific, Foster City, CA) were used to assess the expression of 93 genes selected based on their selectivity and sensitivity to important hepatic receptors known to be modulated by environmental chemicals; importance in human hepatocyte functionality; and hepatotoxicity. […]
Compound,outcome,AC50
O=C(O)COc1ccc(Cl)cc1Cl,inactive,–
CCOC1Oc2ccc(OS(C)(=O)=O)cc2C1(C)C (stereo not given),inactive,–
COP(=O)(OC)OC=C(Cl)Cl,inactive,–
O=C(O)CCCOc1ccc(Cl)cc1Cl,inactive,–
N#CN,inactive,–
CC(C)(C)C(O)/C(=C\c1ccc(Cl)cc1Cl)n1cncn1 (stereo not given),–,80.6 µM (active)
O=C(NC(=O)c1c(F)cccc1F)Nc1ccc(OC(F)(F)C(F)OC(F)(F)F)c(Cl)c1 (stereo not given),inactive,–
O=C1c2ccccc2C(=O)N1SC(Cl)(Cl)Cl,inactive,–
C[C@H]1[C@H](c2ccc(Cl)cc2)SC(=O)N1C(=O)NC1CCCCC1,inactive,–
C#CCN1C(=O)COc2cc(F)c(N3C(=O)C4=C(CCCC4)C3=O)cc21,–,8.81 µM (active)
CCC(C)(NC(=O)c1cc(Cl)c(C)c(Cl)c1)C(=O)CCl (stereo not given),–,89 µM (active)
CCC(C)(C)C(=O)OC1=C(c2ccc(Cl)cc2Cl)C(=O)OC12CCCCC2,inactive,–
CNC(=O)/C=C(\C)OP(=O)(OC)OC,inactive,–
O=[N+]([O-])c1c(Cl)c(Cl)c(Cl)c(Cl)c1Cl,inactive,–
Cc1[nH]c(=O)n(C(C)(C)C)c(=O)c1Cl,inactive,–
COc1nn(CSP(=S)(OC)OC)c(=O)s1,inactive,–
CNC(=O)Oc1ccccc1OC(C)C,inactive,–
ClC1C(Cl)C(Cl)C(Cl)C(Cl)C1Cl (stereo not given),–,3.62 µM (active)
CC(C)(C)C(O)C(Oc1ccc(Cl)cc1)n1cncn1 (stereo not given),inactive,2.47 µM (active)

Compound,outcome,AC50
CC(C)OC(=O)Nc1cccc(Cl)c1,inactive,–
COP(=S)(OC)Oc1ccc(SC)c(C)c1,inactive,–
CC(C)N(C(=O)COc1nnc(C(F)(F)F)s1)c1ccc(F)cc1,inactive,–
CCc1ccc(C(=O)NN(C(=O)c2cc(C)cc(C)c2)C(C)(C)C)cc1,inactive,–
CCOCN(C(=O)CCl)c1c(C)cccc1CC,inactive,–
Oc1ccc(Cl)cc1Cc1ccccc1,inactive,–
CN1CSC(=S)N(C)C1,inactive,–
Oc1cc(Cl)ccc1Oc1ccc(Cl)cc1Cl,inactive,–
O=C(Nc1ccccc1)Nc1cnns1,–,89.5 µM (active)
CNC(=O)CSP(=S)(OC)OC,inactive,–
O=S(=O)(O)C(F)(F)C(F)(F)C(F)(F)C(F)(F)C(F)(F)C(F)(F)C(F)(F)C(F)(F)F,inactive,14.2 µM (active) and 90.7 µM (active)
CC1(C)C(C=C(Cl)Cl)C1C(=O)OC(C#N)c1ccc(F)c(Oc2ccccc2)c1 (stereo not given),–,50 µM (active)
CNC(=O)Oc1cccc(N=CN(C)C)c1,inactive,–
OCCOc1ccccc1,inactive,–
O=S1OCC2C(CO1)C1(Cl)C(Cl)=C(Cl)C2(Cl)C1(Cl)Cl (stereo not given),inactive,–
CCC(C)Nc1c([N+](=O)[O-])cc(C(C)(C)C)cc1[N+](=O)[O-] (stereo not given),–,17.8 µM (active)
N#Cc1c(Cl)c(Cl)c(Cl)c(C#N)c1Cl,inactive,–
CCN(CC)C(=O)SCc1ccc(Cl)cc1,inactive,–
CCCN(CCOc1c(Cl)cc(Cl)cc1Cl)C(=O)n1ccnc1,–,84.8 µM (active)

# — PubChem BioAssay (EPA / NIEHS)
